# Reference: PubChem BioAssay
# Calls of active or inactive are those of the source.
# Assays:
# [1] = test system: Human papillomavirus type 1a protein E7 (residues 44-93); test: small molecules binding HPV E7 44-93 – biochemical, small-molecule microarray, residues 44-93, 635 nm fluorescence, primary screen (AID 1108); details: fluorescence 635 nm, higher = more signal;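 note: E7 fragment applied at 1 µg/mL in TBST for 1 h at 4 C; score combines spot fluorescence with its signal to noise ratio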
# [2] = hepatitis C replication reporter changes, two-sided – Huh7 cells, luciferase reporter, HCV replication inhibitor project, primary screen (AID 1109); details: Huh7 HCV replicon luciferase reporter, 48 h; higher = more signal;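 note: huh7 hepatoma cells harbouring a luciferase neomycin HCV replicon reporter; luciferase luminescence as measure of HCV replicon replication; test concentration not given here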
# [3] = target: Left-right determination factor 2 (Homo sapiens) (UniProt O00292); test: small molecules binding LEFTY2 protein – biochemical, small-molecule microarray, 635 nm fluorescence scan, primary screen (AID 1110); details: higher = more signal
# [4] = target: Calmodulin-1 (Homo sapiens) (UniProt P0DP23); test: small molecules binding calmodulin-1 with EGTA – biochemical, small-molecule microarray, Cy5-labelled CALM1, profiling panel (AID 1111); details: Cy5-CALM1 binding fluorescence, higher = more signal;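 note: labelled calmodulin applied in Tris saline Tween buffer holding calcium plus EGTA and DTT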
# [5] = target: Calmodulin-1 (Homo sapiens) (UniProt P0DP23); test: small molecules binding Ca-loaded calmodulin-1 – biochemical, small-molecule microarray, Cy5-labelled CALM1, plus calcium, artefact control for SMM control-protein annotation, profiling panel (AID 1112); details: Cy5-CALM1 binding fluorescence, higher = more signal;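 note: score merges spot fluorescence with signal to noise from triplicate slides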
# [6] = probe aWnt5a binding to arrayed compounds – biochemical, biotinylated probe, 635/667 nm fluorescence, primary screen (AID 1113); details: small-molecule microarray, higher = more signal;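 note: score merges 667 nm fluorescence intensity with signal-to-noise per printed feature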
# [7] = probe aShh binding to arrayed compounds – biochemical, biotinylated probe, 635/667 nm fluorescence, primary screen (AID 1114); details: small-molecule microarray, higher = more signal;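 note: probe is biotin-labelled aShh protein from a stem cell growth factor screen; measures binding of labelled protein to compounds printed on the slide; score merges feature fluorescence at 667 nm with signal-to-noise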
# [8] = probe aNog binding to arrayed compounds – biochemical, biotinylated probe, 635/667 nm fluorescence, primary screen (AID 1115); details: small-molecule microarray, higher = more signal;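 note: probe is biotinylated aNog protein used at 0.15 µg/mL for 1 h at 4 C; z-score combines 667 nm fluorescence of each spot with its signal to noise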
# [9] = target: Torsin-1A-interacting protein 1 (Homo sapiens) (UniProt Q5JTV8); test: compound microarray binding of lysate hLAP1 – cell lysate, small-molecule microarray, COS7 lysate, 635/667 nm fluorescence, primary screen (AID 1116); details: 635 nm fluorescence, higher = more signal
# [10] = target: Alpha-bungarotoxin (Bungarus multicinctus) (UniProt P60615); test: compounds binding labelled alpha-BTX control protein – biochemical, small-molecule microarray, Alexa647 label, 635/667 nm fluorescence, artefact control for SMM control protein annotation, profiling panel (AID 1117); details: alpha-BTX-A647 binding fluorescence, higher = more signal
# Albumin (Bos taurus) = Albumin (Bos taurus) (UniProt P02769); test: compounds binding labelled BSA control protein – biochemical, small-molecule microarray, Alexa647 label, 635/667 nm fluorescence, artefact control for SMM control protein annotation, profiling panel (AID 1118); details: BSA-A647 binding, fluorescence 635 nm, higher = more signal;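 note: score merges 667 nm emission intensity and signal-to-noise per printed compound spot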
# [11] = probe aXIP binding to arrayed compounds – biochemical, NeuroSMM set, 635/667 nm fluorescence, primary screen (AID 1119); details: small-molecule microarray, higher = more signal, called active from +8 up or from −8 down;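 note: probe is the protein aXip251-270 applied at 1 µg/mL to compound-printed slides; binding of probe to printed compounds measured as 667 nm fluorescence plus signal to noise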
# [12] = probe aNOTCH3 binding on compound microarray – biochemical, small-molecule microarray, 635/667 nm fluorescence, primary screen (AID 1120); details: higher = more signal;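 note: probe is a biotin-tagged antibody raised against NOTCH3 rather than NOTCH3 protein; score merges spot fluorescence near 667 nm with spot signal to noise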
# [13] = probe aNOTCH2 binding on compound microarray – biochemical, small-molecule microarray, 635/667 nm fluorescence, primary screen (AID 1121); details: higher = more signal;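 note: score merges feature fluorescence read at 667 nm with its signal to noise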
# [14] = target: Carbonic anhydrase 2 (Homo sapiens) (UniProt P00918); test: compounds binding carbonic anhydrase 2 – biochemical, small-molecule microarray, Alexa647-labelled CAII, profiling panel (AID 1122); details: CAII-A647 binding fluorescence, higher = more signal
# [15] = COS7 lysate on small-molecule microarray, probe aHis, 635 nm (AID 1123); details: COS7 cell lysate, fluorescence, higher = more signal;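 note: z-score combines 667nm fluorescence intensity with signal-to-noise per printed compound spot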
# [16] = probe aLAP1 signal on lysate-treated microarray – cell lysate, small-molecule microarray, COS7 lysate, primary screen (AID 1124); details: probe aLAP1, fluorescence, higher = more signal;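 note: lysate comes from COS7 cells expressing LAP1 and is applied at 0.3 µg/mL; score merges spot fluorescence near 667 nm with signal-to-noise over triplicate slides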
# Sam68 (KHDRBS1) = test: compounds binding KHDRBS1 protein – biochemical, small-molecule microarray, 635 nm fluorescence, primary screen (AID 1125); details: higher = more signal;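 note: score merges 667 nm channel intensity with signal to noise over triplicate slides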
# [17] = test system: Chordin-like protein 2 (CHRDL2); test: compounds binding chordin-like 2 – biochemical, small-molecule microarray, 635 nm fluorescence, primary screen (AID 1126); details: fluorescence 635 nm, higher = more signal;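 note: printed compound slides probed with Chrdl2 protein at 4 µg/mL for 1 h at 4 C; score merges 667 nm emission intensity with signal to noise over three replicate slides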
# [18] = target: Concanavalin-A (Canavalia ensiformis) (UniProt P02866); test: compounds binding concanavalin A lectin – biochemical, small-molecule microarray, Alexa647 label, 635 nm, artefact control for SMM control protein annotation, primary screen (AID 1127); details: ConA-A647 binding fluorescence, higher = more signal;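 note: z combines 667 nm emission intensity with signal-to-noise across three replicate slides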
# Concanavalin-A (Canavalia ensiformis), sequence (P02866 whole entry, looked up): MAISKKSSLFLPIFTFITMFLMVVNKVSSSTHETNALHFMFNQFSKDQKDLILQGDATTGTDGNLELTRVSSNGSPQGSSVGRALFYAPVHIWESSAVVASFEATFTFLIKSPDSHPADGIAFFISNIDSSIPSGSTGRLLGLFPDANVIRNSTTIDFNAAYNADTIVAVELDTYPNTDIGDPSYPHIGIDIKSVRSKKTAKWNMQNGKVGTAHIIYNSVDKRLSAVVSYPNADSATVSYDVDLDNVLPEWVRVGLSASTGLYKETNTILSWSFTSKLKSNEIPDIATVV
# Torsin-1A-interacting protein 1 (Homo sapiens), sequence (Q5JTV8 whole entry, looked up): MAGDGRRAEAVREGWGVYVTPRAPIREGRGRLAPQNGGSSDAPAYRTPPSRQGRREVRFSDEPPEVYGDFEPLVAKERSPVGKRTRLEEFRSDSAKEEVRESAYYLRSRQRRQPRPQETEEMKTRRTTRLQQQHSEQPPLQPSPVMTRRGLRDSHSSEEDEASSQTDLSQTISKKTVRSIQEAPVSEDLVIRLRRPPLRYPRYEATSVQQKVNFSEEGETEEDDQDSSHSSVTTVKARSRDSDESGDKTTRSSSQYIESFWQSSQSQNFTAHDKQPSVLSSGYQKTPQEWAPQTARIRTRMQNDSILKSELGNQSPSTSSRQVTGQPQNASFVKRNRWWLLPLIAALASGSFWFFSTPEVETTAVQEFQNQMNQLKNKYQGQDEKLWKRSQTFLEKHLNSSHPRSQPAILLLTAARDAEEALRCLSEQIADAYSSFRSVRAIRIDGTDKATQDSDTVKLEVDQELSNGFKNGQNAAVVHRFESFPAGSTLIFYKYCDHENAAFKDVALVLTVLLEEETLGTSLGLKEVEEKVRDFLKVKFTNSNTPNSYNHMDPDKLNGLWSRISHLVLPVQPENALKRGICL
# Left-right determination factor 2 (Homo sapiens), sequence (O00292 whole entry, looked up): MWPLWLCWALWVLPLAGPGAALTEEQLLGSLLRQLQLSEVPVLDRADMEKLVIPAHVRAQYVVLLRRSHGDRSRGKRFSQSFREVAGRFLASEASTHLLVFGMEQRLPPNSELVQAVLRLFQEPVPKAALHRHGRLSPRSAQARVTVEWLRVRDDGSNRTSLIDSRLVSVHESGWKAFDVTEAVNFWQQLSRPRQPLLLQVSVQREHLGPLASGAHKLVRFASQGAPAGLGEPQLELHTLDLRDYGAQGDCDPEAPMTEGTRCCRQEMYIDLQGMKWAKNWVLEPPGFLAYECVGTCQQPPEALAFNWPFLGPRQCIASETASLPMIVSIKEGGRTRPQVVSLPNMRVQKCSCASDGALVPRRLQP
# Alpha-bungarotoxin (Bungarus multicinctus), sequence (P60615 whole entry, looked up): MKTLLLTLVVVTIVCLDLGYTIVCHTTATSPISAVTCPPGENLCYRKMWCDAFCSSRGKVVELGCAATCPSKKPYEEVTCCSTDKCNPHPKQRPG
# Albumin (Bos taurus), sequence (P02769 whole entry, looked up): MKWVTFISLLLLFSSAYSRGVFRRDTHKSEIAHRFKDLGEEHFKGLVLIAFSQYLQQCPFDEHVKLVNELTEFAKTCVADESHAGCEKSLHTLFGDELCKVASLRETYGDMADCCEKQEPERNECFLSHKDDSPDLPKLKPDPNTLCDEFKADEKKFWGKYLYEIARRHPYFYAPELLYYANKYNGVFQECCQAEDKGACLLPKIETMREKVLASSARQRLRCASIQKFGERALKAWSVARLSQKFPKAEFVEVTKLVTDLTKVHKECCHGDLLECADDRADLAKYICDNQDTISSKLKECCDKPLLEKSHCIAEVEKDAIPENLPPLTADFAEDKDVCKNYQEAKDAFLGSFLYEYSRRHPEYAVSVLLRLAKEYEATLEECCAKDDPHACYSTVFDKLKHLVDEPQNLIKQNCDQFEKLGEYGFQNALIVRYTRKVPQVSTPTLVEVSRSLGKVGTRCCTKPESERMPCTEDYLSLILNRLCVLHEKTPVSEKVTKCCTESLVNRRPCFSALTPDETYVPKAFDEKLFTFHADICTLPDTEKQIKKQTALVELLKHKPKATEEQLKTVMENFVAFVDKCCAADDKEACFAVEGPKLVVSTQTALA
SMILES,composite z-score [1],z-score [2],composite z-score [3],composite z-score [4],composite z-score [5],composite z-score [6],composite z-score [7],composite z-score [8],composite z-score [9],composite z-score [10],composite z-score (Albumin (Bos taurus)),composite Z-score [11],composite z-score [12],composite z-score [13],composite z-score [14],composite z-score [15],composite z-score [16],composite z-score (Sam68 (KHDRBS1)),composite z-score [17],composite z-score [18]
CC(C)CNC(=O)[C@@H]1c2ccccc2C(=O)N(Cc2ccccc2Cl)[C@H]1c1ccc(CO)cc1,1.07,-0.249,-1.09,0.0642,-0.116,-0.244,-0.0813,-0.0769,1.69,-1.39,-0.261,0.191 (inactive),-0.212,-0.0404,0.687,1.57,0.397,-0.537,-0.686,-1.68
CC1CC/C=C\[C@H]2OC34C=CCN(CCN5CCOCC5)C(=O)[C@H]3N(CCCCCCO)C(=O)[C@@H]4C2C(=O)O1 (stereo not given in full),-1.14,-0.709,-1.12,-0.482,-0.42,-0.232,-0.154,-0.305,-0.933,-0.307,-0.0754,0.446 (inactive),-0.438,-0.14,0.864,-0.686,-0.362,-0.715,-0.756,-1.53
C=C(COC)/C(=C/C[C@@H](OC(C)=O)c1ccccc1OCCO)c1cc(C(=O)OC)ccc1OC,1.3,-2.3,-0.145,-0.249,-0.808,-0.1,0.0469,0.0502,1.46,0.324,0.27,1.02 (inactive),0.213,-0.122,0.388,0.283,0.0845,0.844,-0.183,0.369
O=C1N(CCS(=O)(=O)c2ccccc2)c2ccccc2[C@@H]2OC(c3ccc(OCCCO)cc3)=N[C@]12CCS(=O)(=O)c1ccccc1,1.38,0.182,0.8,1.67,0.176,0.0142,0.109,0.0373,2.17,1.67,0.929,0.759 (inactive),0.0496,0.0684,0.503,2.8,1.21,1.29,1.1,1.15
COc1cccc(OC)c1C(=O)O[C@H]1[C@@H]2OC(=O)[C@H](Cc3cccc(Br)c3)C/C=C/C[C@@H](Cc3cccc(Br)c3)C(=O)O[C@H]2[C@@H](OC)O[C@@H]1CO,0.479,-2.37,0.309,-0.108,-0.0545,-0.0869,0.111,0.113,0.482,0.528,0.33,0.878 (inactive),-0.122,-0.105,0.628,1.2,0.56,1.06,0.351,0.293
N[C@@H](Cc1ccccc1)Cn1cc(C2(O)CCCCC2)nn1,0.488,0.118,0.0904,0.816,-0.431,-0.0236,0.23,-0.0827,0.228,0.967,-0.052,-0.116 (inactive),-0.014,-0.14,-0.29,0.451,0.0682,0.525,0.0155,0.88
NC(=O)[C@@]1(CCS(=O)(=O)c2ccccc2)COC(c2ccc(OCCCO)cc2)=N1,-0.244,-0.806,-0.323,1.12,0.549,-0.0495,0.138,-0.359,0.512,0.768,0.336,-0.823 (inactive),0.119,0.327,0.445,0.043,-0.84,-0.0922,-0.536,0.411
O=C1O[C@H](c2ccccc2)[C@H](c2ccccc2)N2[C@H]1[C@@H](C(=O)N1CCN(c3ncccn3)CC1)[C@]1(C(=O)Nc3ccccc31)[C@H]2c1ccc(O)cc1,1.43,-1.9,-0.412,1.28,0.618,-0.0643,-0.119,0.265,-0.15,0.593,0.753,0.56 (inactive),-0.0932,-0.0438,0.672,2.48,0.445,1.29,-0.0771,1.16
C=CCC(OC(C)=O)[C@@H]1[C@@H](N(Cc2cc3ccccc3o2)C(=O)c2cccc3ccccc23)c2cc(OCCCO)ccc2N1C(=O)c1ccc2ccccc2c1 (stereo not given in full),-0.0617,-0.0143,-0.338,-0.0758,0.63,0.0047,-0.138,-0.12,0.414,0.0671,0.163,-0.73 (inactive),-0.0647,-0.0906,0.229,0.542,-0.177,-0.0368,0.556,-0.259
COc1ccc([Si](C)(C)[C@@H]2[C@@H](CCO)O[C@]3(C(=O)N(Cc4ccccc4)c4ccc(N5C(=O)c6ccccc6Oc6ccccc65)cc43)[C@H]2C)cc1,-0.175,-4.15,-0.75,0.417,0.925,-0.208,-0.0605,-0.0541,-0.361,0.367,0.208,0.304 (inactive),-0.192,-0.155,-0.0035,0.981,-0.0345,-0.809,-1.36,0.718
CC(C)(C)OC(=O)CC[C@]1(C(N)=O)N=C(c2ccc(OCCCO)cc2)O[C@H]1c1ccccc1CN=[N+]=[N-],0.6,1.46,-0.63,2.67,1.73,-0.096,0.84,-0.143,2.26,1.46,0.712,0.523 (inactive),0.761,0.234,0.981,3.63,0.666,1.33,-0.894,0.831
